Data published in PubChem BioAssay (NCI).
This is part of a sample that, as a whole, favours compounds with a hit. Of some 83,000 tested, about 20% had one in any assay.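 Treatment: one concentration, 48 hours, 96-well format. Scoring: percent growth, with anything below 10 considered active.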 Active and inactive are the calls of the source.

Assays:
Assay in all cases: NCI-60 one-dose screen, 48 h (100 = growth as untreated, 0 = no growth, -100 = all killed)
Conditions in all cases: 10 µM unless noted
[1] = test system: HCT-15 colon
[2] = test system: HT29 colon
[3] = test system: SNB-75 CNS
[4] = test system: SNB-19 CNS
[5] = test system: U251 CNS
[6] = test system: PC-3 prostate
[7] = test system: SK-MEL-5 melanoma
[8] = test system: UACC-62 melanoma
[9] = test system: LOX IMVI melanoma
[10] = test system: SK-MEL-28 melanoma

Measured: growth

CC(C)Cc1cc(CNC(=O)C2[C@H]3CN(C(=O)c4ccccc4)C[C@@H]23)nn1-c1ccccc1 (stereo not given in full)
inactive: [1] 99.3% | [2] 66.5% | [3] 105% | [4] 107% | [5] 90.1% | [6] 90.8% | [7] 99% | [8] 88.2% | [9] 91.9% | [10] 93.5%

COCCc1n(Cc2ccc3ccccc3c2)c2ccccc2[n+]1Cc1ccc2ccccc2c1
active: [1] 7.25% | [2] -61.3% | [3] -39.7% | [4] -73.8% | [5] -89.8% | [6] -14.5% | [7] -97.5% | [8] -89.3% | [9] -92.5% | [10] -46.4%

CC1(C)CC[C@]2(c3nnc(-c4ccncc4)o3)CC[C@]3(C)C(=CC[C@@H]4[C@@]5(C)CCC(=O)C(C)(C)[C@@H]5CC[C@]43C)[C@@H]2C1
inactive: [1] 71.8% | [2] 77.5% | [3] 88.7% | [4] 78.7% | [5] 76.9% | [6] 47.5% | [7] 74.3% | [8] 67.3% | [9] 72.2% | [10] 83.5%

CCN1CCN(c2ccc(NC(=O)Nc3nc4ccc(-c5ccccc5OC)cc4s3)cc2)CC1
active: [1] -83.2% | [2] -92% | [3] -19.8% | [4] -82.8% | [5] -87% | [6] -83.8% | [7] -98.8% | [8] -85.3% | [9] -86.4% | [10] -79.3%

Nc1c(C(=O)Nc2cccc3ccccc23)sc2nc3c(cc12)COCC3
inactive: [1] 32.2% | [2] 12.4% | [3] 30.9% | [4] 33.4% | [5] 30% | [6] 53.5% | [7] 31% | [8] 30.2% | [9] 42.7% | [10] 60.6%

COC(=O)CCc1n(Cc2ccc3ccccc3c2)c2ccccc2[n+]1Cc1ccc2ccccc2c1
inactive: [1] 79.1% | [4] 16%
active: [2] -25.5% | [3] -8.15% | [5] 8.5% | [6] 6.6% | [7] -92.9% | [8] -54% | [9] -59.3% | [10] 4.8%

CC(C)C[C@H](C(=O)O)N(C)C(=O)[C@@H]1CCCN1C(=O)[C@H](C)OC(=O)[C@H](CCC(N)=O)NC(=O)[C@@H]1CCC(=O)N1
active: [5] -37%
inactive: [1] 95.9% | [2] 104% | [3] 84.3% | [4] 102% | [6] 96.6% | [7] 95.6% | [8] 102% | [9] 104% | [10] 103%

CS(=O)(=O)O[C@@H]1C(=O)N(c2cc3c4ccccc4ccc3c3ccccc23)[C@H]1c1ccc(F)cn1
active: [2] 3.71% | [3] -0.245%
inactive: [1] 29.1% | [4] 38.3% | [5] 29.5% | [6] 34.7% | [7] 13.6% | [8] 34% | [9] 34.2% | [10] 68.6%

Nc1ccc(C(=O)Nc2cccc(C(=O)Nc3ccc4c(O)c(N=Nc5ccc(N=Nc6ccc(S(=O)(=O)O)cc6)cc5)c(S(=O)(=O)O)cc4c3)c2)cc1
inactive: [1] 102% | [2] 97.6% | [3] 85.7% | [4] 107% | [5] 107% | [6] 98.2% | [7] 107% | [8] 98.6% | [9] 94.7% | [10] 99.7%

[2H]c1cc2c(c([2H])c1F)/C(=C/c1[nH]c(C)c(C(=O)NCCN(CC)CC)c1C)C(=O)N2
inactive: [1] 29.9% | [2] 19% | [3] 50.4% | [4] 85.4% | [5] 66.5% | [6] 28.3% | [7] 51% | [8] 67% | [9] 26.5% | [10] 64.7%

FC(F)(F)c1ccc2c(Nc3cccc(C4CC(c5ccccc5)=NN4c4ccc(Cl)cc4)c3)ccnc2c1 (stereo not given)
inactive: [2] 19% | [3] 70% | [4] 41.4% | [5] 29.3% | [6] 34% | [7] 75.1% | [8] 49.4% | [10] 48.6%
active: [1] 5.61% | [9] -53.9%

COc1cccc(NC(=O)Nc2ccc(Oc3ncnc4[nH]c(C)c(C)c34)cc2)c1
active: [9] -54.9%
inactive: [1] 87.9% | [2] 75.4% | [3] 87.2% | [4] 89.7% | [5] 76.9% | [6] 80.8% | [7] 88% | [8] 74.2% | [10] 103%

O=C(NCc1ccccc1)c1ccc2c(c1)NC(=O)[C@@H]1CCCN21
inactive: [1] 99.6% | [2] 103% | [3] 86.6% | [4] 94.6% | [5] 102% | [6] 103% | [7] 101% | [8] 93.7% | [9] 91.2% | [10] 103%

CC1(C)Cc2c(Br)c(Br)c(Br)c(OCC(O)CN3CCOCC3)c2O1 (stereo not given)
active: [6] 9.22%
inactive: [1] 88.2% | [2] 64.6% | [3] 94% | [4] 100% | [5] 93.5% | [7] 66.5% | [8] 94.6% | [9] 87.1% | [10] 137%

NC(=O)c1ccc(C2C3=C(CCCC3=O)OC3=C2C(=O)c2ccccc2C3=O)cc1 (stereo not given)
inactive: [1] 53.8% | [2] 29.7% | [4] 49.6% | [6] 12.3% | [10] 59.6%
active: [3] -1.57% | [5] 0.896% | [7] -93.9% | [8] -38.8% | [9] -19.3%

C=C(C)[C@@H]1CC[C@]2(C(=O)OCCOCCOCC[P+](c3ccccc3)(c3ccccc3)c3ccccc3)CC[C@]3(C)[C@H](CC[C@@H]4[C@@]5(C)CC[C@H](OC(C)=O)C(C)(C)[C@@H]5CC[C@]43C)[C@@H]12
active: [1] -81.3% | [2] -88.5% | [3] -87.2% | [4] -93.6% | [5] -95.4% | [6] -90.2% | [7] -98.5% | [8] -86.5% | [9] -93.2% | [10] -86.7%

Nc1c(C(=O)Nc2ccccn2)sc2nc3c(cc12)CCCCC3
active: [2] 7.16%
inactive: [1] 24% | [3] 12.3% | [4] 33.4% | [5] 23.2% | [6] 31.4% | [7] 22.2% | [8] 40.8% | [9] 48.6% | [10] 73.7%

Cc1nccc2c3ccc(OCc4cn(-c5ccc(Cl)cc5)nn4)cc3n(CC(C)C)c12
inactive: [1] 18.7% | [3] 55.8% | [4] 38.9% | [5] 26.9% | [6] 17.4% | [8] 24.2% | [10] 25.2%
active: [2] 1.3% | [7] -78.3% | [9] 3.05%

C=C1C(=O)O[C@H]2[C@H]1CC/C(COC(=O)NCC(=O)Nc1ccc(OC)c(C(N)=O)c1O)=C\CC[C@@]1(C)O[C@@H]21
inactive: [1] 91.2% | [2] 18.8% | [3] 76.9% | [4] 73.9% | [5] 62.6% | [6] 85.7% | [7] 76.4% | [8] 42.8% | [9] 55.8% | [10] 47.9%

Cc1nc(C)c(C)nc1C
inactive: [1] 109% | [2] 97% | [3] 101% | [4] 99.2% | [5] 96.7% | [6] 98.3% | [7] 102% | [8] 101% | [9] 101% | [10] 113%

NC(=O)C(O)(c1ccccc1)c1ccccc1
inactive: [1] 101% | [2] 92.3% | [3] 89% | [4] 99.4% | [5] 101% | [6] 87.3% | [7] 106% | [8] 95.9% | [9] 100% | [10] 112%

O=c1[nH]nc(-c2ccc(Br)cc2)c2sc(NC(=S)Nc3ccc(Cl)cc3)nc12
inactive: [1] 103% | [2] 94.1% | [3] 95.7% | [4] 103% | [5] 108% | [6] 96.6% | [7] 99% | [8] 89.5% | [9] 84.7% | [10] 109%
